Reference: PubChem BioAssay (NCI)
This is part of a sample that, as a whole, favours compounds with a hit. Of some 83,000 tested, about 20% had one in any assay.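 Treatment: one concentration, 48 hours, 96-well format. Scoring: percent growth, with anything below 10 considered active.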 Values without a mark were called inactive. Calls of active or inactive are those of the source.

tested on: COLO 205 colon; assay: NCI-60 one-dose screen, 48 h (100 = growth as untreated, 0 = no growth, -100 = all killed); conditions: 10 µM unless noted
Protocol: Cells are grown in 96 well plates and exposed to the test compound for 48 hours. Compounds are tested at a single concentration, which is 10^-5 M for most compounds. The reported endpoint is percent growth (GI% or GIPRCNT), where numbers from 0 - 100% represent growth inhibition, and numbers from -100% - 0 represent cell death. For example, a value of 40 represents 60% growth inhibition. A value of 0 means no net growth occurred over the course of the experiment. A value of -40 indicates 40% of cells at the beginning of the experiment died by the end of the experiment. A value of -100 means all cells are dead at the end of the experiment.
NCI-60 Human Tumor Cell Lines Screen was performed using the standard one-dose NCI protocol, which is described in more detail at https://dtp.cancer.gov/discovery_development/nci-60/default.htm.
Compounds with GIPRCNT values below 10 were considered active. Activity score was based on GIPRCNT using the following formula: […]
Score is 0 for GIPRCNT values of 100 or above, 50 for GIPRCNT values of 0, and 100 for GIPRCNT values of -100.

| Structure (SMILES) | growth |
| --- | --- |
| Nc1nc(N)c2cc(NCc3ccc(Cl)c(Cl)c3)ccc2n1 | -90.7% (active) |
| O=C1/C(=C/c2cc(F)cc(F)c2)Cc2cc(F)cc(F)c21 | 107% |
| C=C[C@H]1CCC/C=C/[C@@H]2C[C@H](O)C[C@H]2[C@H](O)/C=C/C(=O)O1 | -83.1% (active) |
| Cc1ccc([C@H]2c3[nH]c4ccccc4c3C[C@H]3C(=O)N(CCCCCCC(=O)NO)CC(=O)N23)cc1 | 47.3% |
| Cc1ccc(C(=O)CC(=O)C(F)(F)C(F)(F)C(F)(F)F)s1 | 119% |
| CN(C)c1nc(-c2cccs2)n2nc(-c3ccc(Cl)cc3)cc2n1 | 39.1% |
| Nc1c(C(=O)Nc2cccc(Cl)c2)sc2nc3c(cc12)C(=O)CCC3 | 10.2% |
| O=C(CSc1nc2c(n1Nc1ccccc1)-c1ccccc1SC2)Nc1nccs1 | 121% |
| CCN(CC)CCCC(C)Nc1c(-c2ccccc2)cnc2cc(Cl)ccc12 (stereo not given) | 85.3% |
| O=C(O/C(=C/c1ccccc1)C(F)(F)F)c1ccccc1 | 99.3% |
| O=[N+]([O-])c1ccc(SSc2ccc([N+](=O)[O-])cc2Cl)c(Cl)c1 | 127% |
| Cc1cccc2nc3ccccc3c(Nc3ccc(NS(C)(=O)=O)cc3)c12 | 51.1% |
| COc1cc(CN2CCC(N3CCCC3=O)c3ccccc32)cc(OC)c1OC (stereo not given) | 106% |
| CC1(C)CC(=O)c2cc3c(N)c(C(=O)Nc4ccc(Cl)cc4)sc3nc2C1 | 117% |
| Cc1c2c(cc3c1[nH]c1ccccc13)C=NCC2 | 78.2% |
| CCOc1cc(/C=N\NC(=O)C[N+](C)(C)C)ccc1O | 119% |
| CCCCCCCCCCCCNC(=O)N[C@H](C(=O)N[C@H]1/C=C/OCCNC(=O)/C=C/[C@H](C(C)C)NC1=O)C(C)C | 103% |
| C=C(C)[C@@H]1CC[C@]2(C(=O)NC(COC(=O)C(Cl)Cl)(COC(=O)C(Cl)Cl)COC(=O)C(Cl)Cl)CC[C@]3(C)[C@H](CC[C@@H]4[C@@]5(C)CC[C@H](OC(C)=O)C(C)(C)[C@@H]5CC[C@]43C)[C@@H]12 | 36.1% |
| COc1ccc(-n2c(COc3ccc(F)cc3)n[nH]c2=S)cc1 | 116% |
| C#CCO[C@H]1CC[C@H](OCC#C)[C@@H]2[C@H]1[C@H]1C[C@@H]3[C@@]4(C)CCC[C@@](C)(C(=O)OC)[C@@H]4CC[C@@]23C=C1C(C)C | 83.5% |

| Structure (SMILES) | growth |
| --- | --- |
| c1ccc(-c2nnn(-c3ccccc3)n2)cc1 | 117% |
| C#Cc1cccc(Nc2nc3cc([N+](=O)[O-])ccc3nc2Nc2ccc(O)cc2)c1 | -49.9% (active) |
| COc1cccc(NC(=O)OC(C)C)c1 | 103% |
| COc1cc(NCC(O)CN(CC(C)C)CC(C)C)c2ncccc2c1 (stereo not given) | 81% |
| COc1ccc(-c2nc3c(c(-c4ccc(Cl)cc4)nn3-c3ccccc3)c(-c3ccc(O)cc3)c2C#N)cc1 | 57.8% |
| CCOC(=O)c1ccc2c(c1)nc(-c1ccc(Cl)cc1)n2-c1cc(C(C)(C)C)[nH]n1 | 34.7% |
| COc1ccccc1CNCCCN1C(=O)c2ccc3c4c(ccc(c24)C1=O)C(=O)N(CCCNCCCN)C3=O | -87.8% (active) |
| CC1OC(n2c3ccccc3c3c4c(c5c6ccccc6[nH]c5c32)C(=O)N(CCN[C@H]2CCC[C@@H]2N)C4=O)CC(O)C1O (stereo not given in full) | 11.5% |
| CCSCC1CC(O)(c2ccccc2)C(c2ccccc2)C(c2ccc(F)cc2)O1 (stereo not given) | -70.2% (active) |
| CC(C)CCC(=O)[C@@H](C)[C@H]1[C@@H](OC2OCC(O)C(O)C2NS(C)(=O)=O)C[C@H]2[C@@H]3CC=C4C[C@@H](O)CC[C@]4(C)[C@H]3CC[C@]12C (stereo not given in full) | -0.62% (active) |
| COc1nccc2c(Sc3ccccc3)nc(N)nc12 | 117% |
| C[C@@H]1CC2C3CCC4=CC(=O)C=C[C@]4(C)[C@@]3(Cl)[C@@H](O)C[C@]2(C)[C@@]1(OC(=O)c1ccco1)C(=O)CCl (stereo not given in full) | 111% |
| COc1ccc(-c2conc2-n2nc(-c3ccccc3)nc2-c2ccccc2)cc1 | 112% |
| CCC1N=C(N)N=C(N)N1c1ccc(Cl)cc1 (stereo not given) | 121% |
| CCn1c(Cc2ccccc2Nc2c(Cl)cccc2Cl)nnc1SCC(=O)Nc1cccc(OC)c1 | 96.4% |
| N/N=C(\C(=N\N)c1ccccc1)c1ccccc1 | 108% |
| C=CCOC(=O)C1=C(C)NC2=C(C(=O)CCC2)C1c1ccc(F)cc1 (stereo not given) | 103% |
| CCN1CCN(Cc2ccc(NC(=O)Nc3ccc(-n4ccc5c(NC(=O)c6ccccc6)nccc54)cc3)cc2C(F)(F)F)CC1 | -87.5% (active) |
| CN(C)CCNC(=O)n1cc(-c2ccncc2)c(-c2cc(O)cc(Cl)c2)n1 | 88.6% |
| CN1C(=O)N(C)C2C1NN=c1s/c(=C\c3ccc(C(F)(F)F)cc3)c(=O)n12 (stereo not given) | -0.525% (active) |
